In PubChem BioAssay AID449768 (Vanderbilt High Throughput Screening Facility, 2010) one finds B-score data, which are given here for 83 molecules.

Each structure is given as a SMILES string. Out of some 110,000 compounds screened, about 1,400 (1.3%) were called active.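 The calls were made as follows: active = Z score or B-score, a plate-position-corrected score, falls beyond the plate's 99.7% confidence bounds, in either direction; inactive = both scores lie inside the 99.7% bounds.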 The list comes from a sample in which actives are over-represented; it also holds similar structures and randomly drawn compounds.

The experiment deals with Sodium-dependent dopamine transporter (Homo sapiens) (UniProt Q01959). Kind of experiment: modulators of human DAT uptake with cocaine – cell-based, LLC-PK1 hDAT, [14C]-dopamine uptake, MLSMR, cocaine antagonist project, primary screen (AID 449768).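 Also: scored against the spread of the other compound wells on the same plate.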 The conditions noted are these: LLC-PK1 hDAT cells, [14C]-dopamine uptake with cocaine IC80; at 10 µM; actives deviate in either direction.
Sodium-dependent dopamine transporter (Homo sapiens), sequence (Q01959 whole entry, looked up): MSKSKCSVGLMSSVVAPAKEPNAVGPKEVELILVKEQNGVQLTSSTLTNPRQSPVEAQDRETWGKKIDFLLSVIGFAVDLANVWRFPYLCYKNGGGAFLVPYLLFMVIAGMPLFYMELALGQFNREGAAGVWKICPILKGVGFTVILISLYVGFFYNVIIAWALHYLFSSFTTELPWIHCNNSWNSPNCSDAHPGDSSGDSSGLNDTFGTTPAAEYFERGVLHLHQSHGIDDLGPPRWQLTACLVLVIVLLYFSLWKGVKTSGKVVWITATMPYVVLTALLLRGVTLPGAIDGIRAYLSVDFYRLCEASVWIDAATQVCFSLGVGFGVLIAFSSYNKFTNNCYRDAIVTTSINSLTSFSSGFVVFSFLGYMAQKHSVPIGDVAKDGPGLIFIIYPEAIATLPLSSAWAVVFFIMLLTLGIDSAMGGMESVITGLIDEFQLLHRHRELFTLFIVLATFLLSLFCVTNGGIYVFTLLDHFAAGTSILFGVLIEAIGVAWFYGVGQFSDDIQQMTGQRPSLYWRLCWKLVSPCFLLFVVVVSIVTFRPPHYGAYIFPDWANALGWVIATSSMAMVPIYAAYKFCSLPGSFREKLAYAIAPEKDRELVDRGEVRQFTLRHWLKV
Take `C=C1C2C[C@H](O)C(C)(C)[C@@]2(O)[C@H](O)C[C@]23C[C@@](C)(O)[C@H](CC[C@H]12)[C@H]3O` (stereo partly drawn): the B-score was -0.371 (inactive).

On to `Cc1ccc(Cn2nnc3c(=O)n(CC(=O)N4CCCCC4)cnc32)cc1`, for which the B-score is 0.247 (inactive).

As to `Cc1c(NC(=O)C(C)OC(=O)c2cc3c4ccccc4n(C)c3s2)c(=O)n(-c2ccccc2)n1C` (stereo not drawn), the B-score is 4.67 (active).

`COc1ccc(CN2[C@@H](CC(=O)O)c3cc(F)ccc3S2(=O)=O)cc1`: the B-score is 1.13 (inactive).

Regarding `COC(=O)C1=C[C@@H](C(=O)OC)[C@@H]2C3=C(C(=O)[C@]2(C)NC(=O)c2ccccc2)[C@H](C)n2c(=O)n(C)c(=O)n2[C@@H]3C1`, the B-score is -0.415 (inactive).

For `Cc1nc(C(=O)Nc2ccc(Cl)cc2)sc1C1(C)CC(c2ccccc2)=NO1` (stereo not drawn), the B-score is 0.677 (inactive).

For `CCC(=O)NCCc1nc2ccccc2n1CC`, the B-score is -0.73 (inactive).

Turning to `CC(NC(=O)Nc1ccccc1)C(c1cccs1)N1CCN(c2ccccc2)CC1` (stereo not drawn), the B-score was -0.314 (inactive).

As to `Cc1ccc(NC(=S)NCCN2CCOCC2)cc1`, the B-score was -0.206 (inactive).

In the case of `CCSc1nc2c(c(=O)[nH]1)C(c1cccnc1)C(C(=O)OC(C)C)=C(C)N2` (stereo not drawn), the B-score was 2.12 (active).

With `Cc1cccc(Nc2nc(NCCO)nc(N3CCCC3)n2)c1`, the B-score is 1.01 (inactive).

Turning to `Cc1ccc(N2CCN(S(=O)(=O)c3ccc(F)cc3)CC2)c(C)c1`, the B-score is 0.000185 (inactive).

Regarding `Cc1cc(C)cc(N(C(C)C(=O)Nc2c(C)n(C)n(-c3ccccc3)c2=O)S(C)(=O)=O)c1` (stereo not drawn), the B-score was -0.551 (inactive).

For `CNC(=O)c1[nH]cnc1C(=O)N[C@@H](CC(C)C)C(=O)OC(C)(C)C`, the B-score was 0.0376 (inactive).

As to `C=CCNC(=O)c1ccc2c3n(nc2c1)-c1ccc(C)cc1CO3`, the B-score is -0.154 (inactive).

For the molecule `CC(=O)Oc1ccccc1C(=O)Nc1ncc([N+](=O)[O-])s1`, the B-score was -5.94 (active).

On to `N#CCc1c(C#N)c(N)nc(N2CCCC2)c1C#N`, for which the B-score was -0.528 (inactive).

`CCOC(=O)c1sc(NC(=O)CSc2nc3c(c(=O)n2-c2ccccc2)SCC3)c(C(=O)OCC)c1C`: the B-score was 0.723 (inactive).

On to `O=C(c1ccccc1)c1cc(-c2ccccn2)c(N2CCOCC2)s1`, for which the B-score was 1.13 (inactive).

Consider `Cc1ccc2nc(NC(=O)C3CCN(S(=O)(=O)c4ccc5c(c4)oc(=O)n5C)CC3)sc2c1`, for which the B-score was -0.00508 (inactive).

For the molecule `O=C(Cn1cnc2c(nnn2Cc2ccc(F)cc2)c1=O)NCc1ccc2c(c1)OCO2`, the B-score is -8.17 (active).

As to `CCOc1cc2[nH]c(=O)n(CCC(=O)NCc3ccc(OC)cc3)c(=O)c2cc1OCC`, the B-score was -0.216 (inactive).

As for `O=C(NCC1CC1)c1onc(CSc2ccccc2)c1C(=O)NCC1CC1`, the B-score is 1.29 (inactive).

Turning to `COc1ccc(C2/C=C\CN(S(=O)(=O)c3cccs3)CC(=O)N2Cc2ccc(F)cc2)cc1` (stereo not drawn), the B-score is 0.769 (inactive).

In the case of `CCC1(CC)C(=O)C2=C3C1[C@H](C(=O)OC)C=C(C(=O)OC)C[C@H]3[C@H]1C(=O)N(Cc3ccccc3)C(=O)[C@H]1[C@H]2C` (stereo partly drawn), the B-score is 0.0892 (inactive).

As for `C#CCO[C@@H]1C[C@H](n2cnc3c(=O)[nH]c(NC(=O)C(C)C)nc32)O[C@@H]1CO`, the B-score is 0.438 (inactive).

For `O=C(CCCCCn1c(=O)[nH]c2ccccc2c1=O)NCCc1c[nH]c2ccccc12`, the B-score was 0.015 (inactive).

Regarding `COCC(=O)Nc1nnc(COc2ccccc2)s1`, the B-score is -0.411 (inactive).

For the molecule `Cc1ccc(-c2cc(=O)c3ccc(F)cc3[nH]2)cc1`, the B-score was 0.343 (inactive).

Consider `O=C(O)CCSc1nnc(-c2ccccc2)n1-c1ccccc1`, for which the B-score is -0.0697 (inactive).

As to `Cc1ccc(OCC(=O)Nc2ccc(-c3nnc(-c4ccco4)o3)cc2)cc1`, the B-score is -0.0188 (inactive).

Consider `Cc1ccc(Cn2c(NC(=O)c3ccco3)nc3ccccc32)cc1`, for which the B-score was -0.191 (inactive).

As for `C=C1CCN([C@H](C(=O)NCc2cc(OC)c(OC)c(OC)c2)C(C)C)S(=O)(=O)c2ccccc21`, the B-score was 1.09 (inactive).

For the molecule `O=C(Cc1cccc2ccccc12)Nc1ccc2oc(-c3ccccc3)nc2c1`, the B-score was -7.38 (active).

Regarding `O=C1N[C@@H](Cc2ccccc2)C(=O)N2[C@@H]3N(S(=O)(=O)c4ccc(F)cc4)c4ccccc4[C@]3(Br)C[C@@H]12`, the B-score is 1.04 (inactive).

With `O=c1[nH]snc1-c1c(Cl)cccc1Cl`, the B-score is 1.69 (inactive).

With `CC(C)CC(CO)N1CCN(C(=O)c2ccc(Cl)cc2Cl)CCC1=O` (stereo not drawn), the B-score is -0.933 (inactive).

With `CCC(C)[C@@H](C(=O)N1CCNCC1)n1cc(CCCCN)nn1` (stereo partly drawn), the B-score is -0.575 (inactive).

Take `NC(=O)C[C@@H]1NC(=O)CNC(=O)c2cc([N+](=O)[O-])cc(I)c2NCCC(C(N)=O)NC1=O` (stereo partly drawn): the B-score was 0.453 (inactive).

For `CC(=O)Nc1cc(C(=O)O)ccc1S(=O)(=O)c1ccc(Cl)cc1`, the B-score was -0.803 (inactive).

For the molecule `CCCNC(=O)Nc1ccccc1C(=O)Nc1ccc(OC)cc1`, the B-score is 1.39 (inactive).

`COc1ccc(-c2[nH]nc(-c3ccccc3)c2-c2nc3ccccc3[nH]2)cc1`: the B-score was -7.37 (active).

Take `O=C(O)c1ccccc1NC(=S)NC(NC(=O)c1ccccc1[N+](=O)[O-])C(Cl)(Cl)Cl` (stereo not drawn): the B-score was -2.89 (active).

Consider `O=C(Nc1nc2ccc(S(=O)(=O)N3CCCC3)cc2s1)C1CCCO1` (stereo not drawn), for which the B-score is 2.39 (active).

For `CC1(c2nnc(-c3ccncc3)o2)CC(c2cccnc2)=NO1` (stereo not drawn), the B-score was -0.313 (inactive).

As for `COc1ccc(CCNC(=O)CCCCn2c(=O)[nH]c3ccccc3c2=O)cc1OC`, the B-score is 0.579 (inactive).

Turning to `COc1ccc(CNC(=O)C2(CC3CC(c4ccccc4)=NO3)CCN(C(=O)c3cccc(O)c3)CC2)cc1` (stereo not drawn), the B-score was 0.0185 (inactive).

For `CC1(C)OC(=O)N2CCc3ccccc3C21C` (stereo not drawn), the B-score is -8.52 (active).

As for `CC(C)NC(=O)NCCCCCCS(C)=O` (stereo not drawn), the B-score is 0.321 (inactive).

For the molecule `CCO[C@@H]1OC(C(N)=O)=C[C@H](c2ccc(Br)cc2)[C@H]1CCCO`, the B-score is -0.185 (inactive).

On to `Cc1ccc(C(=O)N/N=C/c2sc(=O)n(Cc3cccc(C(=O)O)c3)c2Cl)cc1`, for which the B-score was 0.653 (inactive).

Take `CCOC(=O)CNC(=O)CSc1nc2cccnc2n1CC`: the B-score was -8.17 (active).

For `O=C1NC[C@@H](Cc2ccc(O)cc2)N(CCc2cccc(F)c2)C1=O`, the B-score is 0.0299 (inactive).

On to `COc1ccc(SCCN2CCN(CC(C)C)CCC2=O)cc1`, for which the B-score is -0.972 (inactive).

In the case of `Cc1ccc(/C=N/NC(=O)c2sccc2OCc2ccc(F)cc2)cc1`, the B-score was -0.168 (inactive).

As to `COc1cccc(/C=N/NC(=O)c2cccc([N+](=O)[O-])c2)c1OS(=O)(=O)c1ccc(C)cc1`, the B-score was -0.0993 (inactive).

In the case of `CC1(C)CC[C@]2(C(=O)O)CC[C@]3(C)C(=CCC4[C@@]5(C)CC[C@H](O)C(C)(C)C5[C@H](O)C[C@]43C)[C@@H]2C1` (stereo partly drawn), the B-score was 1.56 (inactive).

In the case of `COc1ccccc1NC(=O)CSc1nnc(-c2ccoc2C)n1CCc1ccccc1`, the B-score was 2.44 (active).

Consider `FC(F)(F)c1nnc2sc(-c3ccco3)nn12`, for which the B-score was -0.943 (inactive).

On to `COC(=O)c1ccc(NC(=O)C23CC4CC(C2)CC(n2cnc(Cl)n2)(C4)C3)cc1`, for which the B-score is -1.17 (inactive).

As for `C[C@@H]1CC[C@]2(O[C@@H](CCO)C[C@H](O)[C@H]2O)O1`, the B-score was -0.347 (inactive).

`CCN1C(=O)N[C@@H](CCc2ccccc2)C(C(=O)OC)=C1C`: the B-score was 0.0945 (inactive).

For the molecule `Cc1nc(SCC(=O)Nc2cc(C)on2)c2c(C)c(C)sc2n1`, the B-score was 0.457 (inactive).

Regarding `Cc1nc(SCC(=O)N2CC(=O)Nc3ccccc32)c2c(C)c(C)sc2n1`, the B-score was 2.75 (active).

As for `NC(=O)CC[C@@H]1NC(=O)[C@H](CO)NC(=O)c2cc([N+](=O)[O-])cc(I)c2NCC[C@@H](C(N)=O)NC1=O`, the B-score was -0.848 (inactive).

Consider `Cc1ccc(S(=O)(=O)C(C#N)c2nc3ccccc3nc2N2CCCC2)cc1C` (stereo not drawn), for which the B-score was 1.69 (inactive).

Regarding `CCCc1nnc(NC(=O)CN2C(=O)c3ccccc3S2(=O)=O)s1`, the B-score was -0.746 (inactive).

`Cc1ccc(/C=N/NC(=O)C2=NNC(c3ccccc3)(c3ccccc3)C2)c(O)c1`: the B-score was -0.164 (inactive).

With `CC(=O)c1ccc(NC(=O)N[C@@H](Cc2ccccc2)C(=O)O)cc1`, the B-score is 3.14 (active).

`CC(N)C12CC3CC(CC(O)(C3)C1)C2` (stereo not drawn): the B-score was -0.549 (inactive).

As to `O=C(Nc1ccc(S(=O)(=O)N2CCc3ccccc3C2)cc1)c1ccccc1`, the B-score is -0.732 (inactive).

For the molecule `COc1cc(C2C(C(=O)c3ccc(C)o3)=C(O)C(=O)N2CCc2ccccc2)ccc1O` (stereo not drawn), the B-score was -5.4 (active).

Take `CCO[C@H]1OC(C(=O)N2CCN(Cc3ccccc3)CC2)=C[C@@H](c2cn(C(C)=O)c3ccccc23)[C@@H]1CCCO`: the B-score was -0.181 (inactive).

For the molecule `Cc1cccc(NC(=O)c2sc3nc4c(c(-c5ccco5)c3c2N)CCC4)c1`, the B-score is -8.82 (active).

For the molecule `CCCn1c(SCC(=O)Nc2cccc(C(=O)OCC)c2)nnc1-c1ccoc1C`, the B-score was -0.483 (inactive).

In the case of `Cn1ccnc1-c1nnn(-c2ccc(F)cc2)n1`, the B-score was -0.732 (inactive).

Turning to `C#CCOCCOCCOCCNc1nc(N2CCN(C(=O)[C@H](Cc3ccc(O)cc3)n3cc(C(N)CC(C)C)nn3)CC2)nc(N2CCN(C(=O)[C@H](CCC(=O)O)n3cc(C(N)[C@H](C)CC)nn3)CC2)n1` (stereo partly drawn), the B-score was -0.0315 (inactive).

As to `C[C@@H](C(=O)N1CCNCC1)n1cc(CCC(=O)O)nn1`, the B-score was -0.0383 (inactive).

Consider `COc1ccc(N2C(=O)C3CCCN3C2c2cccc(OC)c2)cc1` (stereo not drawn), for which the B-score was -2.41 (active).

As to `NC1=NC[C@@H](Cc2ccc(O)cc2)N1CC1CCCCC1`, the B-score was 0.203 (inactive).

Regarding `COC(=O)CCCC1=CC2=CC(=O)C(C)(OC(=O)c3cccs3)C(=O)C2=CN1c1cccc(C#N)c1` (stereo not drawn), the B-score was -2.03 (inactive).

As for `Cc1ccc(C(=O)Nc2ccccc2C(=O)NC2CCCCC2)cc1S(=O)(=O)N1CCOCC1`, the B-score is -0.00206 (inactive).

In the case of `O=C1c2ccccc2S(=O)(=O)c2cc(N3CCN(c4ccccn4)CC3)ccc21`, the B-score is 0.34 (inactive).
